hcDAF-12 act – activates DAF-12 receptor from parasite H. contortus; HEK293 hcDAF-12 lit1-tk-luc reporter, luminescence; 0% DMSO, 100% Δ7-dafachronic acid; activation, % at 6.8 µM; actives 1.4% (n = 370,000); AID 652067;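 active = activation above the mean of all tested compounds plus 3 SD, cut at about 5.5% in these data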;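 note: 100% = response to 3 µM Δ7-dafachronic acid high control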
DAX1 inh-1 – NR0B1 (DAX1) inhibition; actives 0.99% (n = 340,000); AID 504766; inhibition, % at 6.75 µM; HEK293 Gal4-DAX1 luciferase reporter, luminescence;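 active = inhibition above the mean over all tested compounds plus 3 SD, cut at about 4.2% in these data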;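 note: 0% = DAX1-transfected cells with DMSO and 100% = empty-vector control cells with DMSO; inhibition shows as a rise in luminescence from relieved DAX1 repression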
Target sequence (P51843 207-470 limits assumed): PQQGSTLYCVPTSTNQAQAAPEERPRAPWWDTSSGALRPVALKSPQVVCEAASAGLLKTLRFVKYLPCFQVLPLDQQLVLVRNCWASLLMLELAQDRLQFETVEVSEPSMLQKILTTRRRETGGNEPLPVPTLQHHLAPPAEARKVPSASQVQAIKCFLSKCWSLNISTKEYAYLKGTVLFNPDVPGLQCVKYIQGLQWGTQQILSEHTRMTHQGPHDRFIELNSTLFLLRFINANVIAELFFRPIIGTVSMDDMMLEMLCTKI
ssDAF12 agonist – activates DAF-12 receptor from parasite S. stercoralis | activation, % at 6.8 µM | actives 1% (n = 370,000) | HEK293 ssDAF-12/GRIP1 lit1-tk-luc reporter, luminescence; % of 3 µM dafachronic acid response;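 active = activation above the mean over all tested compounds plus 3 SD, cut at about 0.9% in these data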;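 note: 0% = DMSO-only wells and 100% = 3 µM delta7-dafachronic acid wells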
DAX1 inh-2 – inhibitors of DAX1 repression of SF-1 activated StAR promoter; HEK293T StAR-luciferase reporter, SF-1/DAX-1 repression relief; inhibition, % at 6.8 µM; actives 1.1% (n = 370,000); AID 652010;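 active = inhibition above the mean over all tested compounds plus 3 SD, cut at about 3.6% in these data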;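 note: 0% = DAX-1 cells with DMSO and 100% = cells lacking DAX-1 with DMSO; higher inhibition means more luminescence from relief of DAX-1 repression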
SMARCA2 activ – SMARCA2 function activation, primary screen; MG213 cells, MMTV-luciferase reporter, dexamethasone, overnight; activation, % at 9.1 µM; actives 1% (n = 370,000); AID 652017; in the data active = activation above about 7.8%;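 note: 0% = vehicle wells and 100% = reference activator wells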
hgDAF-12 ag – hgDAF-12 agonism, primary luciferase screen. HEK293 GAL4-hgDAF12 UAS-luciferase reporter, agonist luminescence; normalized to butyrate control. activation, % at 6.8 µM. actives 1.8% (n = 370,000). AID 687014;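 active = activation above a cutoff set at the mean of all screened compounds plus 3 SD, cut at about 10% in these data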;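 note: 0% = DMSO wells and 100% = sodium butyrate wells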
SMARCA2 act conf – SMARCA2 activation, confirmation screen. AID 652260. actives 30% (n = 3,500). activation, % at 9.1 µM. shares compounds with SMARCA2 activ. MG213 cells, MMTV-luciferase with dexamethasone, luminescence, overnight; MG213 cells expressing E1A, Rb sequestered; DMSO wells 0%, reference activator 100%;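 active = activation above its plate's cutoff, the mean activation of tested wells plus 3 SD, cut at about 7.9% in these data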
VP16 Luc act – counter-screen for SMARCA2 activators: GAL4-VP16 luciferase reporter activation. HEK293 GAL4-VP16 pG5luc reporter, luciferase luminescence; scaled: DMSO wells 0%, SAHA wells 100%. actives 41% (n = 3,500). AID 686939. activation, % at 9.1 µM. shares compounds with SMARCA2 activ;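 active = activation above the solvent-only control well mean plus 3 SD, averaged across control plates, cut at about 5.2% in these data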
* marks the source's active call; other numbers are inactive results. Compounds with a hit are over-represented: about 4.8% of the library has one in this group of screens.

Screening Cc1cc(NC(=O)c2cccs2)n(-c2nc3ccccc3[nH]2)n1 returned hcDAF-12 act 1.8, DAX1 inh-1 1.3, ssDAF12 agonist -1.1, DAX1 inh-2 -1.0, SMARCA2 activ 0.1 and hgDAF-12 ag -0.7.
COc1ccc(CNC(=O)CN=C2NC(=O)C(c3ccccc3)(c3ccccc3)N2)cc1 was read as hcDAF-12 act -0.5, DAX1 inh-1 0.3, ssDAF12 agonist -1.0, DAX1 inh-2 0.0, SMARCA2 activ 11.5*, hgDAF-12 ag 0.2, SMARCA2 act conf -0.1 and VP16 Luc act 0.1.
COc1nc(=O)n(C2C=CC(=O)O2)cc1F (configuration not stated) was read as hcDAF-12 act -1.1, DAX1 inh-1 1.3, ssDAF12 agonist -0.5, DAX1 inh-2 0.3, SMARCA2 activ 15.5*, hgDAF-12 ag -0.6, SMARCA2 act conf 23.4* and VP16 Luc act 5.7*.
Screening CCOC(=O)C1CCCN(C(=O)c2ccc(OC)cc2OC)CC1 (configuration not stated) returned hcDAF-12 act 2.4, ssDAF12 agonist -1.6, DAX1 inh-2 -0.1, SMARCA2 activ 10.3*, hgDAF-12 ag 0.9, SMARCA2 act conf 0.8 and VP16 Luc act -0.5.
`COc1ccc(C(=O)c2ccc(N3CCOCC3)c([N+](=O)[O-])c2)cc1` gave hcDAF-12 act -2.6, DAX1 inh-1 -1.0, ssDAF12 agonist -2.2, DAX1 inh-2 -1.1, SMARCA2 activ -4.3 and hgDAF-12 ag 3.2.
CCS(=O)(=O)c1c([N+](=O)[O-])ncn1C was read as hcDAF-12 act 0.3, DAX1 inh-1 0.0, ssDAF12 agonist -1.4, DAX1 inh-2 -0.3, SMARCA2 activ 15.1*, hgDAF-12 ag 3.1, SMARCA2 act conf 12.2* and VP16 Luc act 1.7.
`COc1ccc(N2C(=O)C3CCCN3C2c2ccc(C)cc2)cc1` (configuration not stated) gave hcDAF-12 act -0.4, DAX1 inh-1 3.2, ssDAF12 agonist -0.8, DAX1 inh-2 0.6, SMARCA2 activ 0.8 and hgDAF-12 ag 2.8.
Screening Cc1ccc(NC(=O)c2c(C)noc2C)cc1 returned hcDAF-12 act -0.2, DAX1 inh-1 0.7, ssDAF12 agonist -0.9, DAX1 inh-2 0.2, SMARCA2 activ -2.5 and hgDAF-12 ag -1.9.
CCOC(=O)Cc1csc(NC(=O)c2ccc(C)o2)n1 was read as hcDAF-12 act -0.7, DAX1 inh-1 1.1, ssDAF12 agonist -1.6, DAX1 inh-2 -0.3, SMARCA2 activ 0.7 and hgDAF-12 ag 2.1.
For CCOC(=O)c1nn(-c2ccc3ccccc3c2)cc1O the results were hcDAF-12 act 1.6, DAX1 inh-1 1.1, ssDAF12 agonist -1.6, DAX1 inh-2 4.4*, SMARCA2 activ 8.2*, hgDAF-12 ag 13.0*, SMARCA2 act conf 2.6 and VP16 Luc act 5.6*.
For CCOC(=O)c1c(CN2CCN(C)CC2)n(-c2ccccc2)c2cc(Br)c(O)cc12 the results were hcDAF-12 act -1.9, DAX1 inh-1 1.9, ssDAF12 agonist -1.7, DAX1 inh-2 0.2, SMARCA2 activ -2.6 and hgDAF-12 ag -0.8.
For COCCNC(=O)/C(C#N)=C/C=C/c1ccccc1[N+](=O)[O-] the results were hcDAF-12 act -0.9, DAX1 inh-1 -1.0, ssDAF12 agonist -0.7, DAX1 inh-2 -1.7, SMARCA2 activ 12.2*, hgDAF-12 ag -6.2, SMARCA2 act conf 17.9* and VP16 Luc act 0.5.
For COc1cccc(-c2cnc3c(NC(C)=O)cc(-c4cccc(C(=O)NCCN(C)C)c4)cn23)c1 the results were hcDAF-12 act 1.7, ssDAF12 agonist -1.2, DAX1 inh-2 0.2, SMARCA2 activ 10.9*, hgDAF-12 ag 1.4, SMARCA2 act conf 22.1* and VP16 Luc act -0.4.

Compound activity as filed in PubChem BioAssay.
